# From PubChem BioAssay (NCI)
# About 83,000 compounds went through this panel and 20% of them were active in at least one assay; those are over-represented in the sample as a whole.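 Note: values are percent growth. 100 is the growth of untreated cells, values between 100 and 0 indicate rising inhibition; between -100 and 0 indicates cell death.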 A number with no mark means an inactive call. Activity calls are given as the source filed them. The calls were made as follows: active = growth percent below 10; inactive = the rest.
# Tested on: PC-3 prostate
# Test: NCI-60 one-dose screen, 48 h (100 = growth as untreated, 0 = no growth, -100 = all killed)
# Conditions: 10 µM unless noted
row,SMILES,growth
1,O=C1Nc2ccc(Br)cc2/C1=N\c1nnc(-c2ccc(Cl)cc2)o1,80.1%
2,C#C[C@]1(O)CC[C@H]2[C@@H]3CC=C4c5sc(Nc6cccc(C)n6)nc5CC[C@]4(C)[C@H]3CC[C@@]21C,-1.41% (active)
3,CS(=O)(=O)c1ccc2c(c1)c1c(n2Cc2ccc(Cl)cc2)CCCC1,51.9%
4,COc1ccc(-c2nnc(/N=C3/C(=O)Nc4ccc(Br)cc43)o2)cc1,104%
5,COc1ccc(S(=O)(=O)n2cc(C=O)c3ccccc32)c(OC)c1,66.3%
6,O=C1c2c(c3c4cccnc4[nH]c3c3ccc4ccccc4c23)C(=O)N1CCN1CCOCC1,62.1%
7,COc1ccc(NC2=C(Cl)C(=O)C(C)=C(C)C2=O)cc1,74.7%
8,COc1ccc(-c2cc(-c3ccc(Cl)cc3)nc3nc(N)nn23)cc1,106%
9,C#C[C@]1(O)CC[C@H]2[C@@H]3CC=C4c5sc(Nc6nc(C)cc(OC)n6)nc5CC[C@]4(C)[C@H]3CC[C@@]21C,27.5%
10,COc1ccc(/C=C/C(=O)c2nnn(-c3ccc(C(=O)O)cc3)c2C)cc1OC,97.7%
11,COc1cc(O)c2c(c1)/C=C/C[C@H](O)[C@H](O)C(=O)/C=C\C[C@H](C)OC2=O,42.6%
12,COc1ccccc1/C=C/C(=O)c1nnn(-c2ccc(C(=O)O)cc2)c1C,93.2%
13,O=S(=O)(Nc1ccc(C2CC2)cc1)c1ccc(-c2cnc(C3CC3)o2)cc1,63.1%
14,COc1cc(/C=N/Nc2ccnc3cc(Cl)ccc23)cc(OC)c1O,-61.1% (active)
15,COc1ccc(-c2nc(SCC(C)C)nc(N/N=C\c3cccc([N+](=O)[O-])c3)c2C#N)cc1,55.2%
16,CCCCCCNC(=O)Oc1ccc(/C(=C(\C)c2ccc(OC)cc2)c2ccc(OCCN(C)C)cc2)cc1,66.2%
17,CCCCSc1nnc(-c2ccc(-c3ccc(Cl)cc3)nc2C)o1,91.9%
18,CC(C)c1nn(-c2ccccc2)c(N2CCCCC2)c1/C=N/NC(N)=S,82.5%

row,SMILES,growth
1,C#C[C@]1(O)CC[C@H]2[C@@H]3CC=C4c5sc(Nc6ccc(OC)nc6)nc5CC[C@]4(C)[C@H]3CC[C@@]21C,29.9%
2,COc1cc(-c2noc(C[C@@H](NC(=O)OCc3ccccc3)C(C)C)n2)cc(OC)c1OC,97%
3,COc1ccc(-c2ccc3c4c(cccc24)C(=O)N(N2C(=O)c4cccc5cccc(c45)C2=O)C3=O)cc1,87.7%
4,Cc1nn(-c2ccc(Br)cc2)c2nc(CCl)[nH]c(=O)c12,96.4%
5,CN1CCN(c2ccc(C(=O)Nc3cccc(-c4cn(-c5ccc(S(N)(=O)=O)cc5)nn4)c3)cc2C(F)(F)F)CC1,69.8%
6,COc1ccc(Cn2cc3c(c2-c2ccccc2)CCCc2cnoc2-3)cc1[N+](=O)[O-],69.5%
7,NS(=O)(=O)Oc1ccc2nc(Nc3ccc(F)c(F)c3)ccc2c1,90.6%
8,O=C1c2c(c3c4cc(Br)ccc4[nH]c3c3ccc4ccccc4c23)C(=O)N1CCN1CCNCC1,67.2%
9,CC1CCN(S(=O)(=O)c2ncsc2-c2ccccc2)CC1,80.8%
10,O=C1NC(=O)c2c1c1c3ccccc3ccc1c1[nH]c3ccccc3c21,1.07% (active)
11,COc1cc([C@H]2OC[C@H]3[C@@H]2CO[C@@H]3c2ccc(O)c(OC)c2)ccc1O,82.6%
12,CCN(CC)CCN1C(=O)c2c(c3c4cc(Br)ccc4[nH]c3c3ccc4ccccc4c23)C1=O,-80.9% (active)
13,CC(C)=CCC[C@](C)(O)[C@H]1CC[C@]2(C)[C@@H]1CC[C@@H]1[C@@]3(C)CCC(NC(=O)c4ccccc4C(=O)O)C(C)(C)[C@@H]3CC[C@]12C (stereo not given in full),81.5%
14,Clc1ccc(-c2csc(N/N=C/c3nc4ccccc4n3C3CC3)n2)cc1,98.4%
15,Cc1ccc(-c2csc(N/N=C/c3nc4ccccc4n3C3CC3)n2)cc1,61.6%
16,C#C[C@]1(O)CC[C@H]2[C@@H]3CC=C4c5sc(-c6ccccn6)nc5CC[C@]4(C)[C@H]3CC[C@@]21C,51.9%
17,O=C1c2c(c3c4cccnc4[nH]c3c3ccc4ccccc4c23)C(=O)N1CCN1CCNCC1,66.8%
